Records with an inconclusive call do not appear. Active and inactive are the calls of the source. Rule for the calls: active = hit-call score of the fitted dose curve at least 0.9, where 1 is the maximum; inconclusive = response in the unintended direction; inactive = score below 0.9.

In general, AC50 refers to the concentration giving half of the maximal activity seen.

Chain of human Esterase Plasma (ES), BCHE (gene 590) (P06276 whole entry, looked up): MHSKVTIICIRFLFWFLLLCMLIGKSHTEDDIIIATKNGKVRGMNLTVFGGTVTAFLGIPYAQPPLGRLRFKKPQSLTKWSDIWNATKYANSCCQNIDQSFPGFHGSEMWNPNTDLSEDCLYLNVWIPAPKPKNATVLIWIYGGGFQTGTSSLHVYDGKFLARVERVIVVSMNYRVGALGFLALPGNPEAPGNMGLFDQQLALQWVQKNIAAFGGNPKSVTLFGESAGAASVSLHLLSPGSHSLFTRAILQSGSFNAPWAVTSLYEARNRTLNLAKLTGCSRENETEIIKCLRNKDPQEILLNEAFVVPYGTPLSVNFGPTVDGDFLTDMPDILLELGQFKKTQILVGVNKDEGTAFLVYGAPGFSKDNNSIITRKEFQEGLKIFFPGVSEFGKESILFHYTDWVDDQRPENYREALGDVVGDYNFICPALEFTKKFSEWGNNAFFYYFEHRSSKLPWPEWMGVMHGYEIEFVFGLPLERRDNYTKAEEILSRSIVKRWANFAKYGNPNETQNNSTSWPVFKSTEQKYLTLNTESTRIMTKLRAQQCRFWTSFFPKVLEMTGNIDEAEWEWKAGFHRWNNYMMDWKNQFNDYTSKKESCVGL
Chain of human Casein Kinase 1-delta (CK1D), CSNK1D (gene 1453) (P48730 whole entry, looked up): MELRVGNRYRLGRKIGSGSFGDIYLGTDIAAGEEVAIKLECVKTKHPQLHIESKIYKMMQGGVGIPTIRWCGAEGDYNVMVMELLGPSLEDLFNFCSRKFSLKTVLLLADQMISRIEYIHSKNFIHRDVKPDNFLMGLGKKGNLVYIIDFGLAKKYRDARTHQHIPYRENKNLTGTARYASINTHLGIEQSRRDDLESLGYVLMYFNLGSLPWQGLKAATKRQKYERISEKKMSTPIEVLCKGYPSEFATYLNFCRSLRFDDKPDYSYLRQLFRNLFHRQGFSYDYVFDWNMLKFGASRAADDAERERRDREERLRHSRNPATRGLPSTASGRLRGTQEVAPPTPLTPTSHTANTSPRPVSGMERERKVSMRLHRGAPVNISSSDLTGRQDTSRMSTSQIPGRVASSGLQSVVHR
Chain of human Dual Specificity Protein Phosphatase 3 (DUSP3), DUSP3 (gene 1845) (P51452 whole entry, looked up): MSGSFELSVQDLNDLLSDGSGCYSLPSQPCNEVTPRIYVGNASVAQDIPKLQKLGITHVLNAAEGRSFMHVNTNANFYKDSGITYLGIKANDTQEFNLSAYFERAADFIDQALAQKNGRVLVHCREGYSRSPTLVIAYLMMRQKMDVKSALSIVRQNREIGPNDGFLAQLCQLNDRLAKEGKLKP
Chain of human Caspase 8 (CASP8), CASP8 (gene 841) (Q14790 whole entry, looked up): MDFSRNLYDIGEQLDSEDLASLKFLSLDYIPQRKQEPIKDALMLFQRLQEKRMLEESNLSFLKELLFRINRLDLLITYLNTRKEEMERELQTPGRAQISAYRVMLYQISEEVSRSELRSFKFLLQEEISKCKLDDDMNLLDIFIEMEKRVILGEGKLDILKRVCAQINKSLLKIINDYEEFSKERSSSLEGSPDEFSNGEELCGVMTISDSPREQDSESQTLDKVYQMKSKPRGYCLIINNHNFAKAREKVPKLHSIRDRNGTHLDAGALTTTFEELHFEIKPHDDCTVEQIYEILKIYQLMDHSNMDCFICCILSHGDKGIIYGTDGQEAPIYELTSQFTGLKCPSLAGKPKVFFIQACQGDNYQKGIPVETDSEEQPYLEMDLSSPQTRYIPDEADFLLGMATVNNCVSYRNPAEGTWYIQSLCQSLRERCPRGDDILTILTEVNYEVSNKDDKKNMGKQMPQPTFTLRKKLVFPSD

One test has as its target CDK2 (gene 1017) (UniProt P24941). Briefly: NVS_ENZ_hCDK2: NovaScreen (NVS) Enzymatic Assay for human Cyclin-Cependent Kinase 2 (CDK2) (AID 2283144). In short, it runs like this: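 Compounds screened in duplicate at 25 uM, then in singleton concentration-response to a maximum of 50 uM, against recombinant CDK2; kinase activity read 1 hr after dosing by fluorescence with mobility-shift separation of substrate and product.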
With `CN1C(=O)N(c2ccccc2Br)Cc2cnc(Nc3ccc4c(c3)OCC(CO)O4)nc21` (stereo unspecified), the AC50 was 11.7 µM (active).

In the case of `Oc1ccc2ccccc2c1`, the result was inactive.

For `Clc1cc(Cl)c2c(c1)N=C1CCCCCN1C2`, the molecule was called inactive.

Take `c1ccc2ccccc2c1`: the call was inactive.

The next test has as its target human Caspase 8 (CASP8), CASP8 (gene 841) (UniProt Q14790). Briefly: NVS_ENZ_hCASP8: NovaScreen (NVS) Enzymatic Assay for human Caspase 8 (CASP8) (AID 2283146). In short, it runs like this:
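The primary screen tested compounds in duplicate at a single 25 uM concentration, with actives followed up in concentration series. Activity of recombinant (E. coli) protease was measured by fluorescence 1 h post-dose, as signal loss against DMSO.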
Consider `CCCCCCCCOc1ccc(C(=O)c2ccccc2)c(O)c1`, for which the call was inactive.

Consider `CCCCCCCCCCCC[N+](C)(C)C`, for which the molecule was classed as inactive.

For the molecule `CC/C(=C(/CC)c1ccc(O)cc1)c1ccc(O)cc1`, the outcome was inactive.

The target in another test is human Casein Kinase 1-delta (CK1D), CSNK1D (gene 1453) (UniProt P48730). Briefly: NVS_ENZ_hCK1D: NovaScreen (NVS) Enzymatic Assay for human Casein Kinase 1-delta (CK1D) (AID 2283148). In short, it runs like this:
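Recombinant human CK1-delta, cell-free; fluorescent substrate with electrophoretic mobility-shift separation of product, read 1 h after dosing. Single 25 uM duplicate screen, then concentration-response up to 50 uM; loss of signal vs DMSO.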
For `Oc1ccc2ccccc2c1`, the AC50 is 24.1 µM (active).

`c1ccc2n[nH]nc2c1`: the AC50 was 25 µM (active).

With `c1ccc2ccccc2c1`, the molecule was called inactive.

As for `CC/C(=C(/CC)c1ccc(O)cc1)c1ccc(O)cc1`, the outcome was inactive.

Consider `O=CCCCC=O`, for which the molecule was classed as inactive.

Consider `O=C1c2ccccc2C(=O)N1CCc1noc(-c2ccc(CN3CCCCCC3)s2)n1`, for which the result was inactive.

The target in another test is human Colony Stimulating Factor 1 Receptor (CSF1R), CSF1R (gene 1436) (UniProt P07333). Briefly: NVS_ENZ_hCSF1R: NovaScreen (NVS) Enzymatic Assay for human Colony Stimulating Factor 1 Receptor (CSF1R) (AID 2283150). In short, it runs like this: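 Compounds screened in duplicate at 25 uM, then concentration-response (top 50 uM) for those passing threshold such as 30% inhibition; recombinant CSF1R activity measured 1 h post-dosing via fluorescent substrate/product mobility-shift separation, loss of signal versus DMSO.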
Chain of human Colony Stimulating Factor 1 Receptor (CSF1R), CSF1R (gene 1436) (P07333 whole entry, looked up): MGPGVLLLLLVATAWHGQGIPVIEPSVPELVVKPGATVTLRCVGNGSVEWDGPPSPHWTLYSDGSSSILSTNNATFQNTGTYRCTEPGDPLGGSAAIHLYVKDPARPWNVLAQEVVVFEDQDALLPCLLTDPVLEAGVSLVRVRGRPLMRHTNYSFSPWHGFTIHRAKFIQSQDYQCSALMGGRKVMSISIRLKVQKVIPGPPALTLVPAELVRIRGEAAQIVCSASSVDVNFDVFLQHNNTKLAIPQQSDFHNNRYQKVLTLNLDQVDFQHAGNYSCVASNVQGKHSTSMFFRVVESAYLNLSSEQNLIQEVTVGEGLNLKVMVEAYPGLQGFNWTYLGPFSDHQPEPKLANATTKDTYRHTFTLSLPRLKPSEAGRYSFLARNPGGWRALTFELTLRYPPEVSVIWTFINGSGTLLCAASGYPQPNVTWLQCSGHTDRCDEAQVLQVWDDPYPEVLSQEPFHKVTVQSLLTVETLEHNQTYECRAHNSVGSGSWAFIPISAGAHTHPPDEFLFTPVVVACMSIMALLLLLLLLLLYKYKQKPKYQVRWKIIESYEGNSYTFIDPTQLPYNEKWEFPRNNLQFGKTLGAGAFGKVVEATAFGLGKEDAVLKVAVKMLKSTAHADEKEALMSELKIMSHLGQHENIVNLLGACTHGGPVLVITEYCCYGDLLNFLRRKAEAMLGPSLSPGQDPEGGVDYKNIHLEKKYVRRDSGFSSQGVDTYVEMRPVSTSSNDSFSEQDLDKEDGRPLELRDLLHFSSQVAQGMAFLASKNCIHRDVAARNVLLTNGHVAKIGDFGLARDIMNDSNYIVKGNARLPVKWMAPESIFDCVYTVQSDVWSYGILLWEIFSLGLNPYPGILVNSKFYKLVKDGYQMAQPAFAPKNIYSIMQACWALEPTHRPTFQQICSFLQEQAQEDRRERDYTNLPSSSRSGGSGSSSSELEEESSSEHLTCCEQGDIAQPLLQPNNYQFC
Regarding `Cc1oc2c(NC(=O)c3c(Cl)cccc3Cl)cccc2c1C(C)(C)O`, the call was inactive.

Take `C[C@]12CC[C@@H]3c4ccc(O)cc4CC[C@H]3[C@@H]1CC[C@H]2O`: the molecule was classed as inactive.

Regarding `c1ccc2ccccc2c1`, the call was inactive.

Consider `CCCC(=O)OCCC(C)C`, for which the result was inactive.

Consider `CC/C(=C(/CC)c1ccc(O)cc1)c1ccc(O)cc1`, for which the result was inactive.

The next test deals with human Dual Specificity Protein Phosphatase 3 (DUSP3), DUSP3 (gene 1845) (UniProt P51452). Briefly: NVS_ENZ_hDUSP3: NovaScreen (NVS) Enzymatic Assay for human Dual Specificity Protein Phosphatase 3 (DUSP3) (AID 2283152).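 Note: phosphatase activity of recombinant human DUSP3 on a fluorogenic substrate without cells.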 In short, it runs like this:
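Cell-free fluorescence-intensity enzyme activity assay with recombinant protein and substrate; loss of signal fitted relative to DMSO baseline. Primary screen in duplicate at 25 uM, actives then run in concentration series; measured 0 h after dosing.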
In the case of `CN1C(=O)N(c2ccccc2Br)Cc2cnc(Nc3ccc4c(c3)OCC(CO)O4)nc21` (stereo unspecified), the AC50 is 8 µM (active).

Take `CCCCCCCCOc1ccc(C(=O)c2ccccc2)c(O)c1`: the molecule was called inactive.

As for `Cc1ccc2oc(CN(Cc3ccccc3)C(=O)Nc3c(F)cc(F)cc3F)c(-c3ccc(Cl)cc3)c2c1`, the AC50 is 9.32 µM (active).

Regarding `Cc1c2ccccc2c(C)c2c1ccc1ccccc12`, the call was inactive.

With `OC12N=C(c3ccccc3)SC1Cc1cc(Cl)ccc12` (stereo unspecified), the AC50 was 4.92 µM (active).

In the case of `O=C1CCC(C2CCCCC2)CC1`, the AC50 is 22.2 µM (active).

As for `Cc1cc(F)ccc1-c1cc(N2CC[C@@H](O)[C@H]2CO)ncc1N(C)C(=O)C(C)(C)c1cc(C(F)(F)F)cc(C(F)(F)F)c1`, the AC50 was 12.3 µM (active).

Regarding `O=C1c2ccccc2C(=O)N1CCc1noc(-c2ccc(CN3CCCCCC3)s2)n1`, the concentration at half-maximal activity (AC50) is 19.9 µM (active).

The next test has as its target human Esterase Plasma (ES), BCHE (gene 590) (UniProt P06276). Briefly: NVS_ENZ_hES: NovaScreen (NVS) Enzymatic Assay for human Esterase Plasma (ES) (AID 2283157). The procedure, abridged: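 Screening ran at 25 uM in duplicate, followed by singleton concentration series reaching 50 uM for actives. Human plasma protein, colorimetric detection, 0.25 h exposure, DMSO negative control.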
For the molecule `C[C@]12CC[C@@H]3c4ccc(O)cc4CC[C@H]3[C@@H]1CC[C@H]2O`, the molecule was classed as inactive.

`Oc1ccc2ccccc2c1`: the molecule was classed as inactive.

Consider `Clc1cc(Cl)c2c(c1)N=C1CCCCCN1C2`, for which the AC50 is 13.7 µM (active).

`Cc1occc1C(=O)Nc1ccc(C(=O)N2CCC(F)(F)/C(=C\C(=O)N3CCC(N4CCCCC4)CC3)c3ccccc32)cc1`: the result was inactive.

For `Cc1c2ccccc2c(C)c2c1ccc1ccccc12`, the molecule was classed as inactive.

Consider `c1ccc(C[n+]2cccc3ccccc32)cc1`, for which the call was inactive.

Take `CC/C(=C(/CC)c1ccc(O)cc1)c1ccc(O)cc1`: the result was inactive.

In the case of `O=CCCCC=O`, the outcome was inactive.

As to `O=C1c2ccccc2C(=O)N1CCc1noc(-c2ccc(CN3CCCCCC3)s2)n1`, the AC50 was 18.2 µM (active).

In the case of `COc1cccc([C@H](O)C2CCN(CCc3ccc(F)cc3)CC2)c1OC`, the AC50 was 18.2 µM (active).

The values are drawn from PubChem BioAssay (EPA / NIEHS).
